Source: PubChem BioAssay
Compounds with a hit are over-represented: about 1.7% of the library has one in this group of screens.
SUMO1 PPI mod: modulators of human SUMO1-mediated protein-protein interactions | P63165 | SUMO1 binding to a labelled peptide, TR-FRET, 1 h | inhibition, % at 20 µM | hit rate 0.33% among 360,000; in the data active = inhibition above about 37%
Neddyl block: blocks human cullin neddylation; TR-FRET cullin neddylation, biochemical; inhibition, % at 25 µM; P61081+Q13564; AID 651699; hit rate 0.58% among 360,000; in the data active = inhibition above about 36%
ATG4B inhibitor: blocks human ATG4B protease cleavage of LC3 substrate. Q9Y4P1. ATG4B cleavage of LC3-PLA2, NBD-HPC fluorescence, 1 h. inhibition, % at 8.33 µM. hit rate 0.51% among 340,000; in the data active = inhibition above about 40%
Rin1-Abl PPI inh: human Rin1-Abl interaction inhibition; P00519+Q13671; hit rate 0.4% among 360,000; TR-FRET Rin1/Abl binding, biochemical; inhibition, % at 7.35 µM; in the data active = inhibition above about 5%, passing the limit was not always enough
Target sequence (P00519 whole entry, looked up): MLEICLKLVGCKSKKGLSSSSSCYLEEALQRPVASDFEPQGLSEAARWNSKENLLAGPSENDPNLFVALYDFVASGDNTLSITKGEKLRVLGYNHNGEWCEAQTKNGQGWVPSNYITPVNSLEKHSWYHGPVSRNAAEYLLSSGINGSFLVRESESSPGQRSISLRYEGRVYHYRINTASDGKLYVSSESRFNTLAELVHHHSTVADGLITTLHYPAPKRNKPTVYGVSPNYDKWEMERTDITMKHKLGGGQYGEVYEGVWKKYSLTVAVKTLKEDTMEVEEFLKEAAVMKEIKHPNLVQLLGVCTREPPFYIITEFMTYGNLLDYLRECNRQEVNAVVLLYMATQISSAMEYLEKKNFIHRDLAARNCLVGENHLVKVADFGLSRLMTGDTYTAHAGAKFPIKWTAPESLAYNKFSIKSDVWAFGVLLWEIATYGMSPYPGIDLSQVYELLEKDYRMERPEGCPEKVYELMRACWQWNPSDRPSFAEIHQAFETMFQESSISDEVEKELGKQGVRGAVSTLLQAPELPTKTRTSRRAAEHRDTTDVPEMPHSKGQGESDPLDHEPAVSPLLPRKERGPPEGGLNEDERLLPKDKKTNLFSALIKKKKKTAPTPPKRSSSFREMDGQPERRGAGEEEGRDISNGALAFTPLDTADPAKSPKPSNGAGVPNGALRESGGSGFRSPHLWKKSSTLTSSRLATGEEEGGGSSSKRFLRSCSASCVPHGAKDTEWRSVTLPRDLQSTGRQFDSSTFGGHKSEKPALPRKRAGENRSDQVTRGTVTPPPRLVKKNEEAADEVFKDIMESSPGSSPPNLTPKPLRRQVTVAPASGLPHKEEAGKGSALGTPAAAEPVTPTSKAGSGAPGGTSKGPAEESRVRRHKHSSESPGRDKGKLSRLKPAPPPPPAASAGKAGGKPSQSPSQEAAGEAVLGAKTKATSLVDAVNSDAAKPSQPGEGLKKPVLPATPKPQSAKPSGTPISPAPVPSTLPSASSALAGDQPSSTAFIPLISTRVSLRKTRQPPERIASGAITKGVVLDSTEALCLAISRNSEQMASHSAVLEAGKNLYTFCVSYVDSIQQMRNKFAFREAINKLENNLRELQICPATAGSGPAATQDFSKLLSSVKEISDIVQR
Target sequence (Q13671 whole entry, looked up): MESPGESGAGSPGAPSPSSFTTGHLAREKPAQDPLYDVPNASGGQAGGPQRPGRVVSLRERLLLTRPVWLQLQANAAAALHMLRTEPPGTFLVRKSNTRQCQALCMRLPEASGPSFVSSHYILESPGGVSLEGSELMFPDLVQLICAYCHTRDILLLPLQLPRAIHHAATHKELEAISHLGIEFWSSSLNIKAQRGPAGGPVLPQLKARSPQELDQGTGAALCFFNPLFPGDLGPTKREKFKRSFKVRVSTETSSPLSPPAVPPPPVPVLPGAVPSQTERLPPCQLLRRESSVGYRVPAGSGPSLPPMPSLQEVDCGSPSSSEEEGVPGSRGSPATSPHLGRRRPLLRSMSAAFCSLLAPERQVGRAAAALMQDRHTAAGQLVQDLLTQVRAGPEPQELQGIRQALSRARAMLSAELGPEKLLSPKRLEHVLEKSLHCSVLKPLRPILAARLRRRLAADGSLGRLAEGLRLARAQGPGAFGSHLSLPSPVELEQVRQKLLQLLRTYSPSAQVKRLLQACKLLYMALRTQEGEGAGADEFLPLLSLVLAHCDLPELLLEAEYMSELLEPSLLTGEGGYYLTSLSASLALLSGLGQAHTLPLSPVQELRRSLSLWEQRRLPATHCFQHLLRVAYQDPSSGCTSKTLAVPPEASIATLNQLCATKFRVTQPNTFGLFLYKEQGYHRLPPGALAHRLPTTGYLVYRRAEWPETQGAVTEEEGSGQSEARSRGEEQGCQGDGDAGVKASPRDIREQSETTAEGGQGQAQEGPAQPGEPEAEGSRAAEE
A number is an active result; 0 = inactive; - = no result shown.

SMILES	SUMO1 PPI mod	Neddyl block	ATG4B inhibitor	Rin1-Abl PPI inh
CCC(C(=O)NC1CCCC1)n1c(C2CC2)nc2ccccc21 (centres undefined)	0	0	-	-
Cc1ccc2occ(/C=N/NC(=O)[C@@H](N)Cc3ccccc3)c(=O)c2c1	0	0	0	0
COC(=O)CCCC[C@@H]1O[C@H](CCc2ccccc2)CC2=C1C(=O)OC(C)(C)O2	0	0	-	-
O=C(Nc1ccc(Nc2ccncc2)cc1)c1ccc(Nc2ccnc3ccc([N+](=O)[O-])cc23)cc1	127.8	0	0	0
COc1ccc(CNC(=O)C(c2ccco2)N(C(=O)c2snc(C(N)=O)c2N)c2ccccc2OC)cc1 (centres undefined)	0	39	0	0
Cc1nc(N)sc1-c1csc(Nc2ncccn2)n1	92.8	0	0	0
O=c1[nH]cnc2nc(-c3ccccc3)c(-c3ccccc3)nc12	0	63	0	0
O=c1c2ccccc2nc2n1CCCN2	0	52	0	0
Cc1cc(C)n2nc(/C(C#N)=C/c3ccccn3)c(C#N)c2n1	0	40	0	0
COc1ccc(C(=O)N2CCC(C)(C(=O)O)C2)cc1OC (centres undefined)	0	0	-	0
CN1OC[C@@H]2CN(C(=O)CCc3ccccc3)[C@H](c3cccc(Oc4ccccc4)c3)C[C@@H]21	0	0	0	0
CC(O)(c1cccnc1)c1nc(-c2cccc(C#N)c2)cs1 (centres undefined)	0	0	-	0
COc1cc(/C=C2\C(C)=C(C#N)c3nc(N)c(C#N)c(C)c32)ccc1OCC(=O)O	45.5	0	0	0
O=C(Nc1cc([N+](=O)[O-])ccc1O)c1cccc(C(=O)Nc2cc([N+](=O)[O-])ccc2O)c1	56.3	0	0	0
CCCC(C(=O)NCc1ccc(OC)cc1)N(Cc1ccco1)C(=O)c1snc(C(N)=O)c1N (centres undefined)	51	0	0	0
CCN1C(=O)[C@H]2[C@@H](c3ccc(C)cc3)N[C@]3(CCCN(Cc4ccc(OC)cc4)C3=O)[C@H]2C1=O	0	0	-	0
Cn1c(=O)c2c(-c3ccccc3)n(-c3ccc(N)cc3)cc2n(C)c1=O	42	0	-	0
COCCOC(=O)N1CCCCC1c1cc(C(=O)NCc2ccc(Cl)c(Cl)c2)no1 (centres undefined)	0	0	-	0
Cc1c(Cl)cccc1NC(=S)NCCc1ccc(S(N)(=O)=O)cc1	0	0	0	0
CCc1ccc(N2C=C(C(=O)OC)C(c3cccc4ccccc34)C(C#N)=C2N)cc1 (centres undefined)	0	0	-	-
Oc1cccc(C=Nc2cccc3ccccc23)c1O	68	0	0	0
N#C/C(=C\c1c(N2CCCCCC2)nc2ccccn2c1=O)C(=O)NCc1ccco1	0	0	0	0
CCC(=O)N1CCCC(C)(C(=O)Nc2nccc3ccccc23)C1 (centres undefined)	0	0	-	0
O=C(NCc1ccccn1)c1ccc2c(=O)n3nc(Nc4ccccc4)sc3nc2c1	52	0	0	0
COc1ccc2oc(C(=O)OCC(=O)Nc3ccc(OC)c(S(N)(=O)=O)c3)c(C)c2c1	0	53	0	0
SMILES	SUMO1 PPI mod	Neddyl block	ATG4B inhibitor	Rin1-Abl PPI inh
Cc1cc(C(=O)COC(=O)c2ccc[nH]c2=O)c(C)n1-c1ccccc1F	0	0	0	0
O=C(/C=C/c1ccccc1)Nc1ccc2c(c1)C(=O)NC2=O	0	44	0	0
C(#Cc1ccccc1)C[N+]1(CC#Cc2ccccc2)CCCC1	0	0	0	0
CCOC(=O)C(=CNc1ccc2c(c1)nnn2-c1ccc(Cl)cc1)C(=O)OCC	0	44	0	0
CC1CCCCC1NC(=O)c1cc2c(=O)n3ccccc3nc2n1C (centres undefined)	0	-	0	0
Cc1sc(NC(=O)c2ccco2)c(C(c2ccccc2)N2CCC(C)CC2)c1C (centres undefined)	0	45	0	0
COCOc1cccc(CN2CCC2(C)C(=O)Nc2cc(OC)ccc2OC)c1 (centres undefined)	0	0	-	0
c1ccc(-c2ccncn2)cc1	0	0	0	0
COc1ccc(Cc2nnc(SC)[nH]c2=O)cc1OC	42	0	0	0
COc1ccc(-c2cn3cccnc3n2)cc1NC(=O)c1cc(OC)c(OC)c(OC)c1	0	-	0	0
C=CCN(CC=C)S(=O)(=O)c1ncn[nH]1	44	0	0	0
COc1ccc(/C=N/NC(=O)c2ccccc2O)cc1Cn1cc([N+](=O)[O-])cn1	0	0	0	0
Oc1ccc2ccccc2c1C=NC12CN3CCN(CN(C3)C1)C2	54	0	0	0
O=C(CN1C(=O)NC2(CCCC2)C1=O)Nc1cc(Cl)ccc1Oc1ccccc1	40	0	0	0
O=C(N/N=C/c1ccncc1)c1cc2c(ccc3ccccc32)o1	52	0	0	0
CCNC(=O)C1(C)CCCN(C(=O)c2ccc(F)c(C)c2)C1 (centres undefined)	0	0	-	0
CC(c1nc2ccccc2[nH]1)n1c(=O)c(-c2ccco2)nc2ccccc21 (centres undefined)	0	0	-	-
CCN1CCN(CCC(=O)Nc2ccc(Br)c(C)c2)CC1	0	0	0	0
COC(=O)C1=C(C)NC2=C(C(=O)CC(C)(C)C2)C1c1cnn(C)c1C (centres undefined)	0	40	0	0
COc1ccc(CN2CCC(C(=O)Nc3ccc(Oc4cccnc4)cc3)CC2)cc1	0	0	0	8.2
O=C(c1[nH]c(C(F)(F)F)nc1-c1ccccc1)N1CCN(C(=O)C2CCCO2)CC1 (centres undefined)	0	0	-	0
CCOC(=O)c1ccc(Nc2nc(N)c3cc(OC)c(OC)cc3n2)cc1	0	45	0	0
CCOC(=O)N1CCC(NC(=O)c2cc3c(-c4ccc(Cl)cc4)nn(C)c3s2)CC1	73	-	0	0
Cc1csc(NC(=O)c2cc(=O)[nH]c3ccc(S(=O)(=O)N4CCOCC4)cc23)n1	0	57	0	0
CCOC(=O)c1c(-n2cnnn2)sc2c1CCCC2	0	-	0	0
SMILES	SUMO1 PPI mod	Neddyl block	ATG4B inhibitor	Rin1-Abl PPI inh
CCOC(=O)C1=C(C)NC(C)=C(C(=O)OCC)C1C(=O)OCC(=O)Nc1ccc(NC(C)=O)cc1	0	0	-	0
CCOC(=O)c1[nH]c2ccc(F)cc2c1NC(=O)c1ccccc1C(=O)O	0	0	0	0
COc1cc2nc(Nc3ccc(C)c(Cl)c3)nc(N)c2cc1OC	0	48	0	0
CC(=O)c1sc(NC(=O)c2ccc(Cn3cc(Br)cn3)o2)nc1C	0	0	0	0
COc1ccc2cc3c(N)nn(C(=O)Cc4ccccc4OC)c3nc2c1	0	0	0	0
CCc1nc(Nc2ccncc2)c2oc3ccccc3c2n1	0	42	0	0
COc1ccccc1Nc1nc(-c2sc(N)nc2C)cs1	0	0	0	0
CCc1ccc2oc(-c3ccc(OC)cc3)cc(=Nc3c(C)n(C)n(-c4ccccc4)c3=O)c2c1	0	45	0	0
Cc1c(C2Nc3ccccc3NC3=C2C(=O)CC(C)(C)C3)cnn1C (centres undefined)	0	0	0	0
COc1ccc(C2=CC3=C(Br)C(=O)C(C)(O)C(=O)C3=CO2)cc1 (centres undefined)	51.9	0	0	0
CC(=O)Nc1ccc(S(=O)(=O)Nc2nc3ccccc3nc2Nc2cccc(O)c2)cc1	0	46	0	0
COc1ccc(NC(=O)CCC(=O)c2cc(C)sc2C)cc1	0	0	0	0
CSc1ccc(CN2CCC(C)(Oc3cccc(F)c3)C2)cc1 (centres undefined)	0	0	-	0
